Our source for the inhibition values is PubChem BioAssay AID624304 (Sanford-Burnham Center for Chemical Genomics, 2012).

Molecules are shown by their SMILES. About 1,800 (0.5%) of roughly 360,000 compounds were called active.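 Rule for the calls: active = interference check ratio from 0.5 to 1.5 plus GFP to RFP signal ratio inhibition reaching or exceeding a fixed threshold (cut at about 30% in these data, passing the limit was not always enough); inactive = the rest.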 The sample as a whole holds a higher share of actives than the screen did.

The nature of this assay: suppressors of acrylamide-induced Pgst-4::GFP reporter in worms, primary screen, SKN-1 inhibitor project, whole organism, uHTS, GFP/RFP fluorescence ratio, strain VP596 (AID 624304). To be noted: C. elegans VP596 Pgst-4::GFP/RFP ratio, 24 h, at 21.8 µM, active compounds read high.
In the case of `Cc1ccc(P(=S)(c2ccc(C)o2)N2CCOCC2)o1`, the inhibition is 36.8% (active).

As for `CC1CCCN1CCC(C(N)=O)(c1ccccc1)c1ccccc1` (stereo not given), the inhibition is -0.187% (inactive).

`CN(C)C(=O)Oc1ccc(NC(=O)N2CCOCC2)cc1`: the inhibition was 12% (inactive).

Turning to `CN(C)CC1Oc2ccccc2OC1(O)c1ccccc1` (stereo not given), the inhibition was -1.82% (inactive).

Take `CC[N+]1(C)CCCC(OC(=O)C(O)(c2ccccc2)c2ccccc2)C1` (stereo not given): the inhibition was -6.17% (inactive).
